# Laboratory results published in PubChem BioAssay AID1159580 (chemical genetic matrix, 2015).
# Values joined by “and” are separate entries in the source; they are usually repeats but may differ in a detail not shown here. Identical values can stand only once. Hit rate of the full screen: of about 5,500 compounds, about 2,000 (36%) were called active. Another 18% or so got no clear call; they are omitted. Some of the results follow. A number with no mark means an inactive call. Cut-off read from the data, not from the text of the source: active = normalized growth mostly below about 0.91 (no sharp cut-off); inconclusive = no clear call, values can overlap the other calls; inactive = mostly above about 0.92.
# Assay: chemical genetic growth profiling, strain panel (AID 1159580);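 note: tested at 20 µM; growth read once vehicle control cultures reached saturation at 30 °C; 1 = growth at the plate median or of vehicle wells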
# Settings: S. cerevisiae deletion strains, growth OD
smiles,measurement,setting,value
O=C1CC[C@]23C=CC(=O)NCCCCNCCCNC(=O)/C=C/c4ccc(c2c4)O[C@@H]3C1,normalized growth,"locus YAL021C, strain ccr4, stronger effect = lower value",1.02
same,normalized growth,"locus YAL026C, strain drs2, stronger effect = lower value",1.04
same,normalized growth,"locus YAL030W, strain snc1, stronger effect = lower value",1.01
same,normalized growth,"locus YBL061C, strain skt5, stronger effect = lower value",1.02
same,normalized growth,"locus YBR009C, strain hhf1, stronger effect = lower value",1.03
same,normalized growth,"locus YBR021W, strain FUR4, stronger effect = lower value",0.999
same,normalized growth,"locus YBR023C, strain chs3, stronger effect = lower value",1.02
same,normalized growth,"locus YBR171W, strain sec66, stronger effect = lower value",1.01
same,normalized growth,"locus YBR229C, strain ROT2, stronger effect = lower value",1.01
same,normalized growth,"locus YBR231C, strain swc5, stronger effect = lower value",1.01
same,normalized growth,"locus YBR279W, strain paf1, stronger effect = lower value",1
same,normalized growth,"locus YCL011C, strain gbp2, stronger effect = lower value",1
same,normalized growth,"locus YCL016C, strain dcc1, stronger effect = lower value",1.03
same,normalized growth,"locus YCL029C, strain bik1, stronger effect = lower value",0.997
same,normalized growth,"locus YCL061C, strain MRC1, stronger effect = lower value",1
same,normalized growth,"locus YCL069W, strain vba3, stronger effect = lower value",1.01
same,normalized growth,"locus YCR088W, strain abp1, stronger effect = lower value",1.02
same,normalized growth,"locus YDL005C, strain med2, stronger effect = lower value",1.02
same,normalized growth,"locus YDL035C, strain GPR1, stronger effect = lower value",1.05
same,normalized growth,"locus YDL040C, strain nat1, stronger effect = lower value",1
same,normalized growth,"locus YDL074C, strain BRE1, stronger effect = lower value",1.05
same,normalized growth,"locus YDL101C, strain DUN1, stronger effect = lower value",1
same,normalized growth,"locus YDL134C, strain PPH21, stronger effect = lower value",0.954
same,normalized growth,"locus YDL185W, strain tfp1, stronger effect = lower value",0.993
same,normalized growth,"locus YDL192W, strain arf1, stronger effect = lower value",1.02
same,normalized growth,"locus YDR001C, strain nth1, stronger effect = lower value",1.01
same,normalized growth,"locus YDR069C, strain doa4, stronger effect = lower value",1.03
same,normalized growth,"locus YDR101C, strain arx1, stronger effect = lower value",0.997
same,normalized growth,"locus YDR137W, strain rgp1, stronger effect = lower value",0.993
same,normalized growth,"locus YDR150W, strain NUM1, stronger effect = lower value",1.01
same,normalized growth,"locus YDR159W, strain sac3, stronger effect = lower value",1.03
same,normalized growth,"locus YDR162C, strain NBP2, stronger effect = lower value",1.02
same,normalized growth,"locus YDR195W, strain ref2",1.02
same,normalized growth,"locus YDR297W, strain sur2, stronger effect = lower value",1.01
same,normalized growth,"locus YDR318W, strain mcm21, stronger effect = lower value",1.01
same,normalized growth,"locus YDR334W, strain swr1, stronger effect = lower value",1.01
same,normalized growth,"locus YDR335W, strain msn5, stronger effect = lower value",1.03
same,normalized growth,"locus YDR388W, stronger effect = lower value",0.993
same,normalized growth,"locus YDR392W, strain spt3, stronger effect = lower value",1.01
same,normalized growth,"locus YDR502C, strain sam2, stronger effect = lower value",0.963
same,normalized growth,"locus YEL003W, strain gim4, stronger effect = lower value",1.01
same,normalized growth,"locus YEL037C, strain rad23, stronger effect = lower value",1.02
same,normalized growth,"locus YEL061C, strain CIN8 (second series), stronger effect = lower value",1.01
same,normalized growth,"locus YEL061C, strain CIN8, stronger effect = lower value",1.01
same,normalized growth,"locus YER015W, strain faa2, stronger effect = lower value",1.01
same,normalized growth,"locus YER016W, strain bim1, stronger effect = lower value",1.02
same,normalized growth,"locus YER110C, stronger effect = lower value",0.981
same,normalized growth,"locus YER111C, strain swi4, stronger effect = lower value",1.01
same,normalized growth,"locus YER155C, strain BEM2 (second series), stronger effect = lower value",1.01
same,normalized growth,"locus YER155C, strain BEM2, stronger effect = lower value",1.01
same,normalized growth,"locus YER167W, strain BCK2, stronger effect = lower value",1.02
same,normalized growth,"locus YFR010W, strain ubp6, stronger effect = lower value",1.02
same,normalized growth,"locus YGL078C, strain dbp3, stronger effect = lower value",0.987
same,normalized growth,"locus YGL086W, strain mad1, stronger effect = lower value",0.99
same,normalized growth,"locus YGL167C, strain pmr1, stronger effect = lower value",1.03
same,normalized growth,"locus YGL173C, strain kem1, stronger effect = lower value",1.02
same,normalized growth,"locus YGL227W, strain vid30, stronger effect = lower value",1.02
same,normalized growth,"locus YGL240W, strain doc1, stronger effect = lower value",1.02
same,normalized growth,"locus YGL248W, strain PDE1, stronger effect = lower value",1
same,normalized growth,"locus YGL253W, strain hxk2, stronger effect = lower value",1.02
same,normalized growth,"locus YGR135W, strain pre9, stronger effect = lower value",0.951
same,normalized growth,"locus YGR252W, strain gcn5, stronger effect = lower value",0.903
same,normalized growth,"locus YHR013C, strain ard1, stronger effect = lower value",1.41 [resistant] (active)
same,normalized growth,"locus YHR027C, strain rpn1, stronger effect = lower value",1
same,normalized growth,"locus YHR030C, strain SLT2, stronger effect = lower value",1.05
same,normalized growth,"locus YHR079C, strain IRE1 (second series), stronger effect = lower value",0.995
same,normalized growth,"locus YHR079C, strain IRE1, stronger effect = lower value",1.04
same,normalized growth,"locus YHR094C, strain hxt1, stronger effect = lower value",0.993
same,normalized growth,"locus YHR129C, strain ARP1, stronger effect = lower value",1.01
same,normalized growth,"locus YHR142W, strain chs7, stronger effect = lower value",1.01
same,normalized growth,"locus YHR200W, strain rpn10, stronger effect = lower value",0.963
same,normalized growth,"locus YIL066C, strain RNR3, stronger effect = lower value",1.04
same,normalized growth,"locus YIL073C, strain SPO22, stronger effect = lower value",0.97
same,normalized growth,"locus YIL125W, strain kgd1, stronger effect = lower value",0.988
same,normalized growth,"locus YIR030C, strain dcg1, stronger effect = lower value",0.997
same,normalized growth,"locus YJL092W, strain hpr5, stronger effect = lower value",1.01
same,normalized growth,"locus YJL095W, strain BCK1 (second series), stronger effect = lower value",1.04
same,normalized growth,"locus YJL095W, strain BCK1, stronger effect = lower value",1.01 and 1.04
same,normalized growth,"locus YJL115W, strain asf1, stronger effect = lower value",1.02
same,normalized growth,"locus YJL129C, strain trk1, stronger effect = lower value",1.01
same,normalized growth,"locus YJL134W, strain LCB3, stronger effect = lower value",1.01
same,normalized growth,"locus YJL154C, strain vps35, stronger effect = lower value",1.01
same,normalized growth,"locus YJL164C, strain tpk1, stronger effect = lower value",0.974
same,normalized growth,"locus YJL166W, strain qcr8, stronger effect = lower value",1.04
same,normalized growth,"locus YJL168C, strain set2, stronger effect = lower value",1
same,normalized growth,"locus YJL187C, strain SWE1 (second series), stronger effect = lower value",0.99
same,normalized growth,"locus YJR043C, strain POL32, stronger effect = lower value",1.04
same,normalized growth,"locus YJR066W, strain TOR1, stronger effect = lower value",0.98
same,normalized growth,"locus YKL009W, strain mrt4, stronger effect = lower value",1.04
same,normalized growth,"locus YKL068W, stronger effect = lower value",0.993
same,normalized growth,"locus YKL085W, strain MDH1 (second series), stronger effect = lower value",0.997
same,normalized growth,"locus YKL085W, strain MDH1, stronger effect = lower value",0.997
same,normalized growth,"locus YKL160W, strain elf1, stronger effect = lower value",1.04
same,normalized growth,"locus YKR001C, strain vps1, stronger effect = lower value",0.977
same,normalized growth,"locus YKR026C, strain gcn3, stronger effect = lower value",1.01
same,normalized growth,"locus YKR091W, strain srl3, stronger effect = lower value",1.01
same,normalized growth,"locus YLL001W, strain dnm1, stronger effect = lower value",0.965
same,normalized growth,"locus YLL026W, stronger effect = lower value",1.01
same,normalized growth,"locus YLL041C, strain sdh2, stronger effect = lower value",1.01
same,normalized growth,"locus YLR027C, strain aat2, stronger effect = lower value",1.01
same,normalized growth,"locus YLR039C, strain RIC1, stronger effect = lower value",1.08
same,normalized growth,"locus YLR058C, strain SHM2, stronger effect = lower value",1.01
same,normalized growth,"locus YLR102C, strain apc9, stronger effect = lower value",0.985
same,normalized growth,"locus YLR113W, strain HOG1, stronger effect = lower value",0.962
same,normalized growth,"locus YLR221C, strain rsa3, stronger effect = lower value",1.01
same,normalized growth,"locus YLR258W, strain gsy2, stronger effect = lower value",1.01
same,normalized growth,"locus YLR262C, strain YPT6 (second series), stronger effect = lower value",1
same,normalized growth,"locus YLR268W, strain sec22, stronger effect = lower value",1.01
same,normalized growth,"locus YLR320W, strain mms22, stronger effect = lower value",1.04
same,normalized growth,"locus YLR330W, strain CHS5, stronger effect = lower value",1.01
same,normalized growth,"locus YLR342W, strain FKS1 (second series), stronger effect = lower value",1.04
same,normalized growth,"locus YLR342W, strain FKS1, stronger effect = lower value",1
same,normalized growth,"locus YLR357W, strain rsc2, stronger effect = lower value",1.01
same,normalized growth,"locus YLR370C, strain arc18, stronger effect = lower value",1.02
same,normalized growth,"locus YLR371W, strain rom2, stronger effect = lower value",1
same,normalized growth,"locus YLR384C, strain iki3, stronger effect = lower value",1
same,normalized growth,"locus YLR418C, strain cdc73, stronger effect = lower value",0.959
same,normalized growth,"locus YML016C, strain PPZ1, stronger effect = lower value",1.01
same,normalized growth,"locus YML032C, strain rad52, stronger effect = lower value",0.993
same,normalized growth,"locus YML120C, strain ndi1, stronger effect = lower value",0.993
same,normalized growth,"locus YML124C, strain tub3, stronger effect = lower value",0.988
same,normalized growth,"locus YMR058W, strain fet3, stronger effect = lower value",1.02
same,normalized growth,"locus YMR078C, strain ctf18, stronger effect = lower value",0.986
same,normalized growth,"locus YMR125W, strain sto1, stronger effect = lower value",1
same,normalized growth,"locus YMR129W, stronger effect = lower value",1
same,normalized growth,"locus YMR205C, strain PFK2, stronger effect = lower value",1.01
same,normalized growth,"locus YMR223W, strain ubp8, stronger effect = lower value",0.969
same,normalized growth,"locus YMR231W, strain pep5, stronger effect = lower value",1.02
same,normalized growth,"locus YMR307W, strain GAS1, stronger effect = lower value",1.05
same,normalized growth,"locus YNL067W, strain RPL9B, stronger effect = lower value",0.976
same,normalized growth,"locus YNL071W, strain lat1, stronger effect = lower value",1.02
same,normalized growth,"locus YNL153C, strain GIM3, stronger effect = lower value",0.996
same,normalized growth,"locus YNL183C, strain NPR1, stronger effect = lower value",0.99
same,normalized growth,"locus YNL209W, strain ssb2, stronger effect = lower value",1.01
same,normalized growth,"locus YNL233W, strain BNI4, stronger effect = lower value",0.998
same,normalized growth,"locus YNL248C, strain rpa49, stronger effect = lower value",1.03
same,normalized growth,"locus YNL250W, strain rad50, stronger effect = lower value",0.959
same,normalized growth,"locus YNL271C, strain bni1, stronger effect = lower value",0.999
same,normalized growth,"locus YNL298W, strain CLA4, stronger effect = lower value",0.997
same,normalized growth,"locus YNL307C, strain MCK1, stronger effect = lower value",0.983
same,normalized growth,"locus YNL322C, strain KRE1 (second series), stronger effect = lower value",1.01
same,normalized growth,"locus YNL322C, strain KRE1, stronger effect = lower value",1.01
same,normalized growth,"locus YNR049C, strain mso1, stronger effect = lower value",1.03
same,normalized growth,"locus YNR052C, strain pop2, stronger effect = lower value",0.972
same,normalized growth,"locus YOL006C, strain TOP1, stronger effect = lower value",1.09
same,normalized growth,"locus YOL012C, strain htz1",0.612
same,normalized growth,"locus YOL147C, strain pex11, stronger effect = lower value",0.99
same,normalized growth,"locus YOR001W, strain rrp6, stronger effect = lower value",1.03
same,normalized growth,"locus YOR061W, strain CKA2, stronger effect = lower value",1.02
same,normalized growth,"locus YOR069W, strain VPS5, stronger effect = lower value",1
same,normalized growth,"locus YOR070C, strain gyp1, stronger effect = lower value",1.02
same,normalized growth,"locus YOR080W, strain dia2, stronger effect = lower value",1.01
same,normalized growth,"locus YOR083W, strain WHI5, stronger effect = lower value",1.01
same,normalized growth,"locus YOR106W, strain vam3, stronger effect = lower value",1.01
same,normalized growth,"locus YOR136W, strain idh2, stronger effect = lower value",0.979
same,normalized growth,"locus YOR144C, strain elg1, stronger effect = lower value",0.987
same,normalized growth,"locus YOR184W, strain ser1, stronger effect = lower value",1.03
same,normalized growth,"locus YOR231W, strain MKK1, stronger effect = lower value",1.03
same,normalized growth,"locus YOR265W, strain rbl2, stronger effect = lower value",0.991
same,normalized growth,"locus YOR270C, strain vph1, stronger effect = lower value",1.07
same,normalized growth,"locus YOR290C, strain snf2, stronger effect = lower value",1.01
same,normalized growth,"locus YOR316C, strain cot1, stronger effect = lower value",0.984
same,normalized growth,"locus YPL051W, strain arl3, stronger effect = lower value",1.02
same,normalized growth,"locus YPL055C, strain LGE1, stronger effect = lower value",1.04
same,normalized growth,"locus YPL078C, strain atp4, stronger effect = lower value",1.01
same,normalized growth,"locus YPL106C, strain sse1, stronger effect = lower value",1.06
same,normalized growth,"locus YPL240C, strain hsp82, stronger effect = lower value",1.01
same,normalized growth,"locus YPL241C, strain CIN2, stronger effect = lower value",1.01
same,normalized growth,"locus YPL256C, strain CLN2, stronger effect = lower value",1.05
same,normalized growth,"locus YPR119W, strain clb2, stronger effect = lower value",0.992
same,normalized growth,"locus YPR141C, strain kar3, stronger effect = lower value",0.993
same,normalized growth,"locus YPR163C, strain tif3, stronger effect = lower value",0.99
same,normalized growth,"locus YPR167C, strain met16, stronger effect = lower value",0.985
same,normalized growth,"strain wtn01, stronger effect = lower value",0.99
